Source: PubChem BioAssay (NCI)
Compounds without any hit were thinned out: in the full panel of roughly 79,000, 15% have a hit. Calls of active or inactive are those of the source. Rule as the data show it: active = growth inhibition above about 70%; inactive = the rest.

Columns and labels:
[1] = NCI Yeast Anticancer Drug Screen. Data for the rad52 strain (AID 147);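 also: 0% = growth of vehicle-treated control cultures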; conditions: S. cerevisiae rad52 mutant growth inhibition, active compounds read high
Method in brief: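 Inhibition of yeast growth, referenced to vehicle controls, was the measured output for a strain with defective DNA damage repair.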

[2] = NCI Yeast Anticancer Drug Screen. Data for the wt1 strain (AID 149);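 also: 0% = growth of vehicle-treated wt1 cultures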; conditions: S. cerevisiae wt1 strain (SPY 50644) growth inhibition, active compounds read high
Method in brief: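 wt1 yeast, compound-treated; % growth inhibition vs vehicle control.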

[3] = NCI Yeast Anticancer Drug Screen. Data for the rad50EPP+ strain (AID 151);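 also: 0% = growth of vehicle-treated control cultures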; conditions: S. cerevisiae rad50 mutant strain, active compounds read high
Method in brief: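 Genetically defined yeast (rad50EPP+, DNA damage repair alteration) is grown with compound, and inhibition of growth is expressed relative to vehicle-treated controls.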

[4] = NCI Yeast Anticancer Drug Screen. Data for the rad50 strain (AID 155);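 also: 0% = growth of vehicle-only cultures of the same strain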; conditions: S. cerevisiae rad50 strain growth inhibition, active compounds read high
Method in brief: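 Genetically altered yeast (DNA repair pathway); compound treatment; growth inhibition vs vehicle ctrl.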

[5] = NCI Yeast Anticancer Drug Screen. Data for the mec2-1 strain (AID 157); conditions: S. cerevisiae mec2-1 strain, active compounds read high
Method in brief: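 Each compound was tested on mec2-1 yeast, a strain altered in DNA damage repair or cell cycle control. Growth inhibition is reported relative to vehicle.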

[6] = NCI Yeast Anticancer Drug Screen. Data for the rad14 strain (AID 159);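 also: 0% = growth of vehicle-treated control cultures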; conditions: S. cerevisiae rad14 strain growth inhibition, active compounds read high
Method in brief: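 Test compounds were applied to a repair-deficient yeast strain. Its growth was then compared with that of cultures given vehicle alone, and inhibition was expressed relative to those controls.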

[7] = NCI Yeast Anticancer Drug Screen. Data for the sgs1 mgt1 strain (AID 161);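 also: 0% = growth of cultures given vehicle only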; conditions: S. cerevisiae sgs1 mgt1 strain, active compounds read high
Method in brief: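 Read-out: growth inhibition vs vehicle controls. Cells: mutant yeast strain deficient in DNA damage repair.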

[8] = NCI Yeast Anticancer Drug Screen. Data for the CLN2oe strain (AID 163);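 also: 0% = growth of vehicle-only control cultures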; conditions: S. cerevisiae CLN2oe strain, active compounds read high
Method in brief: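 First, the altered yeast strain was treated with each compound; second, its growth was measured; finally, inhibition was derived by comparison with vehicle controls.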

[9] = NCI Yeast Anticancer Drug Screen. Data for the cln2 rad14 strain (AID 165);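 also: 0% = growth equal to vehicle treated cultures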; conditions: S. cerevisiae cln2 rad14 strain, active compounds read high
Method in brief: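 Test compounds were added to cln2 rad14 yeast cultures; inhibition of growth was then determined by comparison with vehicle treatment.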

[10] = NCI Yeast Anticancer Drug Screen. Data for the bub3 strain (AID 167); conditions: S. cerevisiae bub3 mutant strain, active compounds read high
Method in brief: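 Yeast carrying a defined mutation is treated with each compound, and growth is compared with that of vehicle-exposed cells to give inhibition.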

[11] = NCI Yeast Anticancer Drug Screen. Data for the wt2 strain (AID 169);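 also: 0% = growth of vehicle-treated yeast cultures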; conditions: S. cerevisiae wt2 strain growth inhibition, active compounds read high
Method in brief: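 The panel's yeast strains carry defined changes in DNA repair or cell cycle genes. Each strain is grown with compound, and growth loss is scored relative to vehicle.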

[12] = NCI Yeast Anticancer Drug Screen. Data for the mlh1 strain (AID 171);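 also: 0% = growth of vehicle-treated control cultures of the same strain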; conditions: S. cerevisiae mlh1 strain growth inhibition, active compounds read high
Method in brief: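 Inhibition values reflect reduced yeast growth in the presence of compound, referenced to vehicle controls, using a strain chosen for its alteration in DNA repair or cell cycle control.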

[13] = NCI Yeast Anticancer Drug Screen. Data for the sgs1 strain (AID 173);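 also: 0% = growth of vehicle-only control cultures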; conditions: S. cerevisiae sgs1 mutant, active compounds read high
Method in brief: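 Vehicle-treated cultures served as reference for growth inhibition of a yeast strain altered in DNA damage repair or cell cycle control after compound exposure.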

[14] = NCI Yeast Anticancer Drug Screen. Data for the mlh1 rad18 strain (AID 175); conditions: S. cerevisiae mlh1 rad18 strain growth inhibition, active compounds read high
Method in brief: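 Inhibition values reflect reduced growth of mutant yeast versus vehicle-treated controls following compound exposure; the mutations affect DNA damage repair.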

[15] = NCI Yeast Anticancer Drug Screen. Data for the rad18 strain (AID 177); conditions: S. cerevisiae rad18 mutant growth inhibition, active compounds read high
Method in brief: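 Steps: expose repair-mutant yeast to compound; measure growth; express as inhibition relative to vehicle control.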

[16] = at 5.0 µM (retest, dose inferred, filed as 0.5)
[17] = at 50.0 µM (retest, dose inferred, filed as 5.0)

Measured: growth inhibition

BrCc1ccccc1C(c1ccccc1)c1ccccc1
inactive: [1]; at 1.2 µM 9% | [2]; at 1.2 µM -2% | [2]; at 3.7 µM 34% | [3]; at 1.2 µM 1% | [3]; at 3.7 µM 6% | [3]; at 11.0 µM 8% | [3]; at 33.0 µM 9% | [3]; at 100.0 µM 15% | [4]; at 1.2 µM 8% | [4]; [16] 12% | [5]; at 1.2 µM 4% | [5]; at 3.7 µM 42% | [5]; [16] 21% | [6]; at 1.2 µM 3% | [6]; at 3.7 µM 64% | [7]; [16] 58% | [8]; at 1.2 µM 8% | [8]; at 3.7 µM 64% | [9]; [16] 49% | [10]; at 1.2 µM 4% | [10]; at 3.7 µM 56% | [10]; [16] 24% | [11]; at 1.2 µM -1% | [11]; at 3.7 µM 62% | [12]; at 1.2 µM 10% | [12]; at 3.7 µM 68% | [13]; at 1.2 µM 9%
active: [1]; at 3.7 µM 79% | [1]; at 11.0 µM 96% | [1]; at 33.0 µM 96% | [1]; at 100.0 µM 94% | [2]; at 11.0 µM 96% | [2]; at 33.0 µM 97% | [2]; at 100.0 µM 95% | [4]; at 3.7 µM 85% | [4]; at 11.0 µM 97% | [4]; at 33.0 µM 96% | [4]; [17] 96% | [4]; at 50.0 µM 98.1% | [4]; at 100.0 µM 93% | [5]; at 11.0 µM 95% | [5]; at 33.0 µM 96% | [5]; [17] 98% | [5]; at 50.0 µM 98.2% | [5]; at 100.0 µM 96% | [6]; at 11.0 µM 96% | [6]; at 33.0 µM 97% | [6]; at 100.0 µM 95% | [7]; [17] 98% | [7]; at 50.0 µM 97.9% | [8]; at 11.0 µM 97% | [8]; at 33.0 µM 97% | [8]; at 100.0 µM 96% | [9]; [17] 93% | [9]; at 50.0 µM 95.8% | [10]; at 11.0 µM 96% | [10]; at 33.0 µM 97% | [10]; [17] 97% | [10]; at 50.0 µM 97.3% | [10]; at 100.0 µM 94% | [11]; at 11.0 µM 97% | [11]; at 33.0 µM 96% | [11]; at 100.0 µM 95% | [12]; at 11.0 µM 97% | [12]; at 33.0 µM 97% | [12]; at 100.0 µM 96% | [13]; at 3.7 µM 84% | [13]; at 11.0 µM 97% | [13]; at 33.0 µM 97% | [13]; at 100.0 µM 96% | [14]; [16] 82% | [14]; [17] 97% | [14]; at 50.0 µM 98.3%

CC(=O)C1=C(C)O/C(=C/c2cccc(Cl)c2)C1=O
active: [1]; at 100.0 µM 99% | [3]; at 100.0 µM 88% | [4]; at 100.0 µM 96% | [5]; at 50.0 µM 71% | [5]; at 100.0 µM 96% | [8]; at 100.0 µM 98% | [10]; at 100.0 µM 91% | [11]; at 33.0 µM 71% | [11]; at 100.0 µM 91% | [12]; at 100.0 µM 75% | [13]; at 100.0 µM 95% | [14]; [17] 88% | [14]; at 50.0 µM 91.3% | [15]; at 100.0 µM 99%
inactive: [1]; at 1.2 µM 14% | [1]; at 3.7 µM 36% | [1]; at 11.0 µM 27% | [1]; at 33.0 µM 36% | [2]; at 1.2 µM -7% | [2]; at 3.7 µM 2% | [2]; at 11.0 µM 2% | [2]; at 33.0 µM -2% | [2]; at 100.0 µM 25% | [3]; at 1.2 µM 16% | [3]; at 3.7 µM 25% | [3]; at 11.0 µM 22% | [3]; at 33.0 µM 32% | [4]; at 1.2 µM -4% | [4]; at 3.7 µM 19% | [4]; [16] -1% | [4]; at 11.0 µM 21% | [4]; at 33.0 µM 18% | [4]; [17] 59% | [4]; at 50.0 µM 52.7% | [5]; at 1.2 µM -9% | [5]; at 3.7 µM 2% | [5]; [16] 2% | [5]; at 11.0 µM 0% | [5]; at 33.0 µM 7% | [5]; [17] 68% | [6]; at 1.2 µM 7% | [6]; at 3.7 µM 0% | [6]; at 11.0 µM 6% | [6]; at 33.0 µM 10% | [6]; at 100.0 µM 28% | [7]; [16] 10% | [7]; [17] 60% | [7]; at 50.0 µM 10.7% | [8]; at 1.2 µM 5% | [8]; at 3.7 µM 5% | [8]; at 11.0 µM 15% | [8]; at 33.0 µM 29% | [9]; [16] 6% | [9]; [17] 12% | [9]; at 50.0 µM -1.45% | [10]; at 1.2 µM 0% | [10]; at 3.7 µM 12% | [10]; [16] 5% | [10]; at 11.0 µM 18% | [10]; at 33.0 µM 26% | [10]; [17] 47% | [10]; at 50.0 µM -8% | [11]; at 1.2 µM -12% | [11]; at 3.7 µM 6% | [11]; at 11.0 µM 16% | [12]; at 1.2 µM -3% | [12]; at 3.7 µM -4% | [12]; at 11.0 µM 4% | [12]; at 33.0 µM 9% | [13]; at 1.2 µM 2% | [13]; at 3.7 µM 36% | [13]; at 11.0 µM 29% | [13]; at 33.0 µM 39% | [14]; [16] 9% | [15]; at 1.2 µM -7% | [15]; at 3.7 µM 16% | [15]; at 11.0 µM 13% | [15]; at 33.0 µM 28%
